# Biological target: Metabotropic glutamate receptor 7 (Rattus norvegicus) (UniProt P35400)
# Test: glutamate curve shift by mGlu7 potentiators, cell-based, rat, GIRK per title (AID 743386)
# Conditions: rat mGlu7/Ga15, glutamate CRC shift, calcium; glutamate EC50 left shift; at 10 µM; stronger effect = higher value
# Sequence of Metabotropic glutamate receptor 7 (Rattus norvegicus) (P35400 whole entry, looked up): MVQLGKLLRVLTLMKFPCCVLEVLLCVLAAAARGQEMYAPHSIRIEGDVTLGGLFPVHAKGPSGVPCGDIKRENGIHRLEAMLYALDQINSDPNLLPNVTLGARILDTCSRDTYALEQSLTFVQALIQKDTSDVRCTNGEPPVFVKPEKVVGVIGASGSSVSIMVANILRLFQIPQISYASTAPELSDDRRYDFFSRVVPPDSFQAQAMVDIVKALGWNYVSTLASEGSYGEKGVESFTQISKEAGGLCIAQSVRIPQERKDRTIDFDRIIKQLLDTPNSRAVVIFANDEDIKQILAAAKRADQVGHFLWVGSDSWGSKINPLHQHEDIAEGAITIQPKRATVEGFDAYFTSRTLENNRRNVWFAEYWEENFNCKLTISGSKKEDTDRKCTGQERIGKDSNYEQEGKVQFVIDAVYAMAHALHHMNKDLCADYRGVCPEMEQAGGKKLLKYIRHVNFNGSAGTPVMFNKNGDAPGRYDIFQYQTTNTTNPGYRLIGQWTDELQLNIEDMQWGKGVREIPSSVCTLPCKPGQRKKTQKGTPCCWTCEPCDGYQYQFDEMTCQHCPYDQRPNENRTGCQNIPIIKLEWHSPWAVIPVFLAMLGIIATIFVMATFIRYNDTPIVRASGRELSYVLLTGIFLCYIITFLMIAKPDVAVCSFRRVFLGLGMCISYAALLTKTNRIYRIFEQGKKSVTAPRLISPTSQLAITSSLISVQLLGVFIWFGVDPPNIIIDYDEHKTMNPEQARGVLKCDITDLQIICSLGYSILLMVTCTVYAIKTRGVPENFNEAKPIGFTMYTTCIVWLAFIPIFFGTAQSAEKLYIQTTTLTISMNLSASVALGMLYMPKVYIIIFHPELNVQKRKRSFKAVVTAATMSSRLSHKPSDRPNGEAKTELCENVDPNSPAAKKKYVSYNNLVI
compound,measurement,value
COC(=O)c1ccc(-n2c(C)cc(C(=O)CSc3ccc(NC(C)=O)cc3)c2C)cc1,fold shift,4.91

# Reference: PubChem BioAssay AID743386 (Vanderbilt Specialized Chemistry Center, 2014)
